# Experimental data taken from PubChem BioAssay (Tox21).
# Inconclusive results are not listed. A call without a number means that no potency is given here. Active and inactive are the calls of the source. Calls follow the shape of the dose curve; as a rule, active = well fitted cell-killing curve with a large enough effect in the repeat runs; inconclusive = weak or mixed curves; inactive = no such curve, though single readings can be large or run the other way.
# Assay: qHTS assay to identify small molecule antagonists of the peroxisome proliferator-activated receptor delta (PPARd) signaling pathway - cell viability counter screen (AID 743213); also: nearly all actives have a fitted effect of over 50% in size
# Details: PPARd-bla HEK293H viability, CellTiter-Glo luminescence, 17 h; series mostly up to 62 µM
# Source text: U.S. Tox21 Program National Center for Advancing Translational Sciences [NCATS] NIH Chemical Genomics Center [NCGC] U.S. Environmental Protection Agency [EPA] National Institutes of Environmental Health Sciences [NIEHS] National Toxicology Program [NTP] U.S. Food and Drug Administration [FDA] Tox21 Assay Overview: The peroxisome proliferator-activated receptors (PPARs) are lipid-activated transcription factors of the nuclear receptor superfamily with three distinct subtypes namely PPAR alpha, PPAR delta (PPARd) and PPAR gamma. All these subtypes heterodimerizes with Retinoid X receptor (RXR) and have different physiological functions. […] To identify the compounds that inhibit PPAR-delta signaling, GeneBLAzer PPAR delta UAS-bla HEK293H cell line (Invitrogen, Carlsbad, CA, USA) containing a beta-lactamase reporter gene under the control of an Upstream Activator Sequence (UAS) was used to screen the Tox21 compound library. The cytotoxicity of the Tox21 compound library against the PPARd-bla cell line was tested in parallel by measuring the cell viability using CellTiter-Glo assay (Promega, Madison, WI) in the same wells.
# Tox21 Assay Protocol Summary: PPARd-bla cells were dispensed at 3000 cells/5uL/well in 1536-well black wall/clear bottom plates using a Multidrop Combi (Thermo Fisher Scientific, Waltham, MA) dispenser. After the assay plates were incubated at 37 C and 5% CO2 for 5 h, 23 nL of compounds dissolved in DMSO, positive controls or DMSO only was transferred to the assay plate by a Pintool station (Kalypsys, San Diego, CA), followed by addition of 1ul L165041 (300 nM, final concentration in the wells). The assay plates were incubated at 37 C for 17 h, and then 1 uL of LiveBLAzerTM B/G FRET substrate was added using a Bioraptr Flying Reagent Dispenser (FRD) workstation (Beckman Coulter, Indianapolis, IN, USA). The assay plates were incubated at room temperature for 2 h and fluorescence intensity was measured by an Envision plate reader (PerkinElmer, Shelton, CT). For cell viability readout that measures cytotoxicity, 3 ul/well of CellTiter-Glo reagent was added into the assay plates using a Bioraptr FRD. After 30 min incubation at room temperature, the luminescence intensity in the plates was measured using a ViewLux plate reader (PerkinElmer).
# Potency is read from the fitted curve at half-maximal effect.
row,SMILES,Potency
1,CC(C)Nc1cccnc1N1CCN(C(=O)c2cc3cc(NS(C)(=O)=O)ccc3[nH]2)CC1,inactive
2,C[C@@H](O[C@H]1OCCN(Cc2n[nH]c(=O)[nH]2)[C@H]1c1ccc(F)cc1)c1cc(C(F)(F)F)cc(C(F)(F)F)c1,26.6 µM (active)
3,C1COC1,inactive
4,CCC1CO1 (stereo not given),inactive
5,Brc1cc2ccccc2c2ccccc12,inactive
6,CC(=O)Nc1cc(S(=O)(=O)O)cc2cc(S(=O)(=O)O)c(N=Nc3ccccc3)c(O)c12,inactive
7,Cc1ccc(CO)cc1,inactive
8,C[C@@H]1CN(CCCn2c3ccccc3c3ccccc32)C[C@H](C)N1,9.44 µM (active)
9,O=C1c2ccccc2C(=O)C1c1ccc(Br)cc1,inactive
10,O=C1CCCCCCCCCCOCCCCO1,inactive
11,CCC(C)COC(=O)CC(C)C (stereo not given),inactive
12,CCCCCCNC(=O)n1cc(F)c(=O)[nH]c1=O,inactive
13,C[C@H]1c2cccc(O)c2C(O)=C2C(=O)[C@]3(O)C(O)=C(C(N)=O)C(=O)[C@@H](N(C)C)[C@@H]3[C@@H](O)[C@@H]21,inactive
14,CC1CC(C)C(=O)C1=O (stereo not given),inactive
15,c1csc(SSc2cccs2)c1,inactive
16,O=c1[nH]ncc2ccccc12,inactive
17,CCn1cc(C(=O)O)c(=O)c2cc(F)c(N3CCNCC3)cc21,inactive
18,Cc1ccc(OC(=O)c2ccccc2O)cc1,inactive
19,NCCNCCO,inactive
20,Cc1cccc(O)c1N,inactive

row,SMILES,Potency
1,C1C[C@@H]2[C@H]3CC[C@H](C3)[C@@H]2C1,inactive
2,CO/N=C(/C(=O)N[C@@H]1C(=O)N2C(C(=O)O)=C(COC(N)=O)CS[C@H]12)c1ccco1,inactive
3,C=C1C[C@@]23CC[C@H]4[C@@](C)(CCC[C@@]4(C)C(=O)O[C@@H]4O[C@H](CO)[C@@H](O)[C@H](O)[C@H]4O)[C@@H]2CC[C@]1(O[C@@H]1O[C@H](CO)[C@@H](O)[C@H](O[C@@H]2O[C@H](CO)[C@@H](O)[C@H](O)[C@H]2O)[C@H]1O[C@@H]1O[C@H](CO)[C@@H](O)[C@H](O)[C@H]1O)C3,inactive
4,CC(CCC(=O)O)C(=O)O (stereo not given),inactive
5,CCCCCCCCCI,inactive
6,O=C1c2ccccc2C(=O)c2c(O)c(O)cc(O)c21,inactive
7,CC(C)(c1ccccc1)c1ccccc1,inactive
8,CC(=O)c1cc2ccccc2s1,inactive
9,O=c1c(O)c(-c2ccc(O)cc2)oc2cc(O)cc(O)c12,inactive
10,CCCCCCCC/C=C\CCCCCCCCCCCC(=O)O,inactive
11,CCCC(=O)C(=O)O,inactive
12,CCCCCCCC/C=C\CCCCCCCCO,inactive
13,C=C1c2cccc(O)c2C(O)=C2C(=O)[C@]3(O)C(O)=C(C(N)=O)C(=O)[C@@H](N(C)C)[C@@H]3[C@@H](O)[C@H]12,inactive
14,CC(C)(O)c1ccc(CNC(=O)c2cccnc2Oc2ccc3nonc3c2)cc1,inactive
15,NC1[C@H]2CN(c3nc4c(cc3F)c(=O)c(C(=O)O)cn4-c3ccc(F)cc3F)C[C@@H]12 (stereo not given in full),inactive
16,Cc1ccc(C(C)(C)O)cc1,inactive
17,CN(C(=O)CN(CCO)CC(=O)N(C)C(C)(C)Cc1ccccc1)C(C)(C)Cc1ccccc1,inactive
18,C[C@@H](O)[C@H]1C(=O)N2C(C(=O)O)=C([C@H]3CCCO3)S[C@H]12,inactive
19,CCCCCC#CC(=O)OC,inactive
20,C=C(C)[C@@H]1CCC2=CCC[C@@H](C)[C@]2(C)C1,inactive
